Bioassay records (PubChem BioAssay)
Six1-Eya2 inh: blocks human Six1 binding to Eya2; 360,000 compounds, 0.56% hits; activity change, % (test concentration not listed); AlphaScreen GST-Six1/His-Eya2 binding, biochemical; hits give low values; Q15475+O00167; in the data active means activity change below about -65%; inconclusive means mostly about -30% to -63%
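Compounds are tested against tagged Six1 and Eya2 proteins bridged by glutathione donor and nickel acceptor beads; after a one-hour incubation at 37 °C without light, AlphaScreen emission is recorded.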
CtBP-E1A inh: inhibitors of CtBP/E1A interaction. AlphaScreen GST-E1A/His-CtBP binding, 1536-well; hits give low values. activity change, % (no concentration beside the values). 340,000 compounds, 0.49% hits. AID 651724; in the data active means activity change below about -65%; inconclusive means mostly about -30% to -63%
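In 5 uL wells, 23 nL compound meets equimolar GST-E1A and His-CtBP (5X stock 125 nM each) for 2 h, 37 °C. Beads (5X, 50 ug/mL) then 1 h, 37 °C, dark.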
PKM2 activator: increases activity of human pyruvate kinase M2 | P14618 | purified PKM2, Kinase-Glo ATP luminescence, activation; response scale: 0% is enzyme alone, no compound | Potency, µM (titrated, usually from 57.5 µM), for the others: at the highest dose activation, most hits filed as activators | 260,000 compounds, 0.34% hits; further: potency means the concentration at half of the fitted maximal effect; nearly all actives have a fitted effect of over 55% in size
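Kinase-Glo luminescence reports ATP generated from ADP (0.1 mM) and PEP (0.5 mM) by purified hPK-M2 after 1 h at room temperature, pH 7.2 imidazole buffer; intermediate enzyme activity allows detecting inhibitors and activators.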
Gal4-VP16 FLuc: Gal4-VP16 reporter inhibition counter-screen. 310,000 compounds, 3.5% hits. Potency, µM (series often up to 53.6 µM), for the others: at the top dose activity, negative = inhibition, most hits filed as inhibitors. Drosophila S2 Gal4-VP16 UAS-luciferase, luminescence, 20 h;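 further: Gal4-VP16 expression switched on by copper sulfate through the metallothionein promoter; potency means the concentration at half of the fitted maximal effect; nearly all actives have a fitted effect of over 50% in size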
RORg inh: inhibitors of mouse ROR gamma transcriptional activity; Potency, µM (highest dose often 53.6 µM), for inactives: at the highest dose activity change, negative = inhibition, actives largely listed as inhibitors; 310,000 compounds, 5.4% hits; P51450; Drosophila S2 Gal4-RORgamma UAS-luciferase reporter, 20 h; AID 2551; further: potency means the concentration at half of the fitted maximal effect; nearly all actives have a fitted effect of over 60% in size
Target sequence (P51450 whole entry, looked up, the tested form may be a part): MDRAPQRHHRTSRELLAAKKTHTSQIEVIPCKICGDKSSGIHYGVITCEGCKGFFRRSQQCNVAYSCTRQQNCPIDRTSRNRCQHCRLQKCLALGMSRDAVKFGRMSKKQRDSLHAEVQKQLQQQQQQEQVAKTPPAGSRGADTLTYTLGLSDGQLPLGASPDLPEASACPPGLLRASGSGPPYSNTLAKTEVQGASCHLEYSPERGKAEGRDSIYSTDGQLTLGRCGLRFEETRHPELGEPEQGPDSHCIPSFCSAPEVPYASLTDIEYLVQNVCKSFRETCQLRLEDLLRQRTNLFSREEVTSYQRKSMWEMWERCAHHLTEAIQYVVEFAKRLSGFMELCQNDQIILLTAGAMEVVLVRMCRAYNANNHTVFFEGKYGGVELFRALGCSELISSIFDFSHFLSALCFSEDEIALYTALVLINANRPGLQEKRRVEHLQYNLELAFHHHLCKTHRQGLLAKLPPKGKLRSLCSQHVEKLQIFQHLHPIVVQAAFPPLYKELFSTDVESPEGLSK
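Drosophila Schneider cells stably carrying a metallothionein-driven Gal4 DBD–ROR gamma fusion and a UAS-Photinus luciferase reporter were exposed to compound for 1 hr, then induced with copper sulfate (700 uM final) for 20 hr at ambient temperature before luminescence reading.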
Numbers without * were called inactive; ? = inconclusive; nt = no result shown; [ ] = another dose, or the depositor's remark. Rows were chosen to be rich in hits. Some 5.6% of all compounds tested hit in one or more screens of this group. Unless noted, the call rests on the fitted dose curve; in most records, active means well fitted curve in the direction sought with a large enough effect; inconclusive means small, poorly fitted or top-dose-only effect, or another doubt; inactive means no such curve, though single readings can be large; an effect the other way counts as inactive or inconclusive. On the % scale 0 is the no-effect control and ±100 the full control effect.

SMILES	Six1-Eya2 inh	CtBP-E1A inh	PKM2 activator	Gal4-VP16 FLuc	RORg inh
CCc1nc2ccc(C(=O)NCCN3CCOCC3)cn2c1N(C)Cc1ccc(OC)cc1	-8	0	nt	nt	nt
CCCCC(O)(CCCC)C(=O)NN(C(=O)c1cccnc1Cl)c1ccccc1	-17	3	-1%	-4%	-8%
Cc1sc(NC(=O)/C=C/c2ccco2)c(C(=O)OC(C)C)c1C	3	10	?	16µM*	?
COc1ccc(-c2c(C3C4C=CCCC4(C)C(=O)N3Cc3ccccc3)ccc3ccccc23)cc1OC (stereo unspecified)	nt	nt	nt	-4%	-10%
COc1ccc(C(=O)NC(=S)NNC(=O)c2ccccc2O)cc1	-92*	-12	nt	1%	7%
CN1C(=O)/C(=C/c2ccccc2OCc2ccccc2)NC1=S	-11	-10	-1%	?	7.1µM*
O=C(NC(=S)N1CCN(c2ccc(C(F)(F)F)cc2[N+](=O)[O-])CC1)c1cccs1	-21	-14	3%	?	0.11µM*
O=C(NCC(c1ccc(F)cc1)N1CCOCC1)c1ccc([N+](=O)[O-])o1 (stereo unspecified)	2	1	nt	nt	nt
Cc1c(C)n(Cc2ccccc2)c2ncnc(NN)c12	0	-2	nt	16µM*	?
COC(=O)c1ccc(-c2noc(CN(Cc3nccn3C)C(C)C)n2)cc1	-1	nt	-1%	-6%	10µM*
COCCCN(C(=S)NC(=O)c1ccc(Br)cc1)c1c(N)n(Cc2ccccc2)c(=O)[nH]c1=O	2	-1	5%	3%	10µM*
COc1ccc(NC(=O)N(C)C[C@H]2OCCCC[C@@H](C)Oc3ccc(NC(=O)c4ccccc4)cc3C(=O)N([C@H](C)CO)C[C@@H]2C)cc1	-10	-7	nt	nt	nt
CCCCCCC1CC(=O)NC(=S)N1 (stereo unspecified)	-2	5	24%	?	8.9µM*
Cc1c(Cl)cccc1NC(=O)Cc1cccs1	1	6	0%	-3%	-7%
O=C(CCNC(=O)c1ccc([N+](=O)[O-])cc1)NCc1ccco1	1	-12	nt	nt	nt
O=C(N/N=C/c1cccs1)c1cccc(NC(=O)c2ccccc2Cl)c1	-24	-13	-3%	14µM*	?
O=C(Nc1nccs1)C1CC2CCC1C2 (stereo unspecified)	0	2	-8%	-5%	7.9µM*
Cc1cc2c([nH]c3ccccc32)c2c1OC(C)(C)C=C2	-2	-29	5%	3%	-19%
c1ccc(CNc2cc(-c3cccnc3)ncn2)cc1	nt	nt	nt	5%	23%
CC(=O)[C@]1(O)Cc2c(O)c3c(c(O)c2[C@@H](O[C@H]2C[C@H](N)[C@H](O)[C@H](C)O2)C1)C(=O)c1ccccc1C3=O	-22	-29	nt	-68%	?
O=S(=O)(C/C(=C/CO)S(=O)(=O)c1ccccc1)c1ccccc1	-8	0	5%	4.5µM*	4µM*
Cc1csc(N/N=C/c2ccccn2)n1	?	?	-53%	1.1µM*	0.35µM*
O=C(CSC(=S)N1CCCCC1)c1ccccc1	18	19	-21%	?	?
CCNC(=S)NS(=O)(=O)c1ccc(Cl)cc1	0	-1	3%	3%[0.365 µM]	22µM*
NC(=S)n1[nH]c(-c2ccc([N+](=O)[O-])cc2)c(N=Nc2ccc(Cl)cc2)c1=O	-14	-3	3%	?	0.4µM*
SMILES	Six1-Eya2 inh	CtBP-E1A inh	PKM2 activator	Gal4-VP16 FLuc	RORg inh
CCOc1ccccc1NC(=S)NCC1CCCO1 (stereo unspecified)	1	-10	-4%	?	11µM*
COc1ccc(CNc2ccc(C(=O)O)cc2)cc1	23	1	-3%	0.63µM*	1.3µM*
CCOc1ccc(/C=N/NC(=O)Nc2ccccc2)cc1	-3	3	-5%	0%	-8%
CCOc1cccc(-c2cc(C(=O)N/N=C/c3ccc(OC)c(CN4CCOCC4)c3)c3ccccc3n2)c1	-3	-1	3%	?	16µM*
Cn1c(-c2ccccc2)cc2c3no[n+]([O-])c3ccc21	-16	-18	1%	?	6.3µM*
COc1cccc(CN2CCN(Cc3cccc4c3OCO4)CC2CCO)c1 (stereo unspecified)	-3	1	4%	7.9µM*	7.1µM*
CCOc1ccc(N/C=C/C(=O)c2ccc(C)cc2)c([N+](=O)[O-])c1	-4	16	-2%	?	2µM*
CN(C)CCO[C@](C)(c1ccccc1)c1ccccn1	nt	nt	nt	-6%[17 µM]	0%[16.9 µM]
Cc1cc(C)c(S(=O)(=O)Nc2ccc3c4c(cccc24)CC3)c(C)c1	-7	-1	-1%	?	11µM*
CCOc1cc(N2CCOCC2)c(OCC)cc1NC(=O)COC(=O)c1c(C)noc1C	3	4	nt	nt	nt
O=C(NCc1cccnc1)c1ccc(NC(=O)c2ccc([N+](=O)[O-])cc2)cc1	-1	-1	2%	-6%	4%
Cn1c(SCC(=O)N2CCOCC2)nc2c(c1=O)SCC2	1	1	-3%	-11%	3%
CSCC[C@H](NC(=O)[C@H](CC(C)C)NC(=O)[C@H](CO)NC(=O)[C@H](CCC(=O)O)NC(=O)[C@H](CC(C)C)NC(=O)[C@H](Cc1ccc(O)cc1)NC(=O)[C@H](CCCCN)NC(=O)[C@H](CCCCN)NC(=O)[C@H](C)NC(=O)[C@H](CO)NC(=O)[C@H](CC(C)C)NC(=O)[C@H](CCC(N)=O)NC(=O)CNC(=O)[C@H](CC(C)C)NC(=O)[C@H](CC(C)C)NC(=O)[C@H](CCCCN)NC(=O)[C@H](CO)NC(=O)[C@H](Cc1ccccc1)NC(=O)[C@H](CC(=O)O)NC(=O)[C@H](CO)NC(=O)[C@@H](NC(=O)[C@H](Cc1ccccc1)NC(=O)[C@@H](NC(=O)CNC(=O)[C@H](CC(=O)O)NC(=O)[C@H](C)NC(=O)[C@@H](N)Cc1cnc[nH]1)C(C)C)[C@@H](C)O)C(N)=O	nt	nt	nt	-2%	-5%
O=C(NCc1cccnc1)c1cc(C2CCCN(C(=O)c3cccs3)C2)on1 (stereo unspecified)	0	2	nt	nt	nt
CC1(C)CC(=O)C/C(=N/Nc2nc3ccccc3s2)C1	-12	2	-4%	23%	8.9µM*
O=C(Nc1ccccc1C(=O)Nc1nnc(C(F)(F)F)s1)c1ccccc1Cl	6	-4	0%	16µM*	?
Nc1ccccc1-n1cccc1	3	1	7%	-10%	-7%
O=C(NC(=S)Nc1ccc(N2CCOCC2)cc1)c1cccc(Cl)c1	?	-8	4%	11µM*	2.5µM*
CCC(C)c1ccc(NC(=S)NC2CCN(Cc3ccccc3)CC2)cc1 (stereo unspecified)	0	-11	-17%	7.1µM*	7.1µM*
CCCCNC(=O)C[C@@H]1C[C@@]2(C(=O)OC)CCCCC=C2N(Cc2ccc(Cl)cc2Cl)C1=O	-2	0	nt	nt	nt
Fc1ccc(Cn2c(-c3cscn3)nc3ccccc32)c(Cl)c1	-13	-11	3%	0%	-36%
Cc1ccc(N2CCN(/N=C/c3ccncc3)CC2)cc1	-21	-17	-1%	14µM*	-3%
CCOc1ccc(-c2c(C(=O)N/N=C/c3c[nH]c4ccccc34)nnn2-c2nonc2N)cc1	-4	-18	nt	3.2µM*	?
Cc1nn(C(=O)Cn2ccc([N+](=O)[O-])n2)c(C)c1Cl	-8	1	nt	-2%	-1%
CCCOc1ccc2c(c1)C(=NN=C(N)N)c1cc(OCCC)ccc1-2	-21	?	nt	-23%	14µM*
c1cc2c3c(cccc3c1)C(N1CCOCC1)=N2	4	-4	-9%	-5%	-16%
CCCn1c(C(C)NC(C)=O)nc2ccccc21 (stereo unspecified)	-3	3	-3%	-13%	-13%
